Bioassay records from PubChem.
MCL1 BIM primary: inhibitors of MCL1 binding to BIM-BH3, primary screen, biochemical, fluorescence polarization; GST-MCL1 / FITC-Bim-BH3 fluorescence polarization; inhibition, % at 10.9 µM; Induced myeloid leukemia cell differentiation protein Mcl-1 (Homo sapiens), Q07820; 320,000 tested, 0.68% active;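 active = inhibition above the mean inhibition of all tested compounds plus 3 SD, set per campaign, cut at about 40% in these data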;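 also: higher means more loss of mP so more displacement of Bim peptide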
Target sequence (Q07820 whole entry, looked up): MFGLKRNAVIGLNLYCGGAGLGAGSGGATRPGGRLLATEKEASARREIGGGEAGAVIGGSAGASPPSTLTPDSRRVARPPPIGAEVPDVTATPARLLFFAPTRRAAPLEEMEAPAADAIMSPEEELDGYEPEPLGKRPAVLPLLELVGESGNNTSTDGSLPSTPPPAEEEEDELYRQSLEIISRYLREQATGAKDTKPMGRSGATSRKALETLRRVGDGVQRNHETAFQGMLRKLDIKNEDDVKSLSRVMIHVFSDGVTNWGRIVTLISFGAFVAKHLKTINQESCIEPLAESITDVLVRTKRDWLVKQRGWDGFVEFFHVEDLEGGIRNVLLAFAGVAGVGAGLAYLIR
Mcl1-Noxa inh: Mcl-1/Noxa binding inhibitors, primary screen, biochemical, TR-FRET, 1536-well | Induced myeloid leukemia cell differentiation protein Mcl-1 (Homo sapiens), Q07820 | TR-FRET Mcl-1/Noxa peptide binding, 2 h | inhibition, % at 21.7 µM | 220,000 tested, 1.5% active | AID 1022, 2008;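 active = compounds that cut the protein-peptide binding signal by more than 50% relative to plate controls in a single-dose test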;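 also: His-tagged Mcl-1 with rhodamine Noxa BH3 peptide and terbium anti-His antibody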
Mcl-1 Bim block: inhibitors of Bim peptide binding to Mcl-1, primary screen, biochemical, bead-based flow cytometry, multiplex. AID 1009, 2008. Bim peptide-Mcl-1 binding. 190,000 tested, 0.1% active. inhibition, % at 10 µM; in the data active = inhibition above about 40%
L929 necroptosis: inhibitors of zVAD-triggered necroptosis, primary screen, L929 cells. viability rescue, % at 10 µM. 220,000 tested, 0.38% active. L929 zVAD necroptosis rescue, ATP luminescence, 24 h; with zVAD 60 µM;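 active = activation, scaled between plate controls, above about 75%, limit read from the data; inactive = activation under that limit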
Mcl1-Bid inh: Mcl-1/Bid binding inhibitors, primary screen, biochemical, TR-FRET, 1536-well; Induced myeloid leukemia cell differentiation protein Mcl-1 (Homo sapiens), Q07820; TR-FRET Mcl-1/Bid-Dy647 peptide binding; inhibition, % at 21.7 µM; 220,000 tested, 0.97% active; AID 1021, 2008;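 active = compounds that cut the binding signal by more than half at the single screening dose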;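 also: His-tagged Mcl-1 with europium anti-His antibody binding Bid BH3 peptide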
TNF death inh: inhibitors of TNF-alpha triggered necroptosis, primary screen, cell-based, Jurkat FADD-/-, single concentration | AID 463075, 2010 | 220,000 tested, 0.068% active | activation (protection from cell death), % at 10 µM | Jurkat FADD-/- TNF necroptosis rescue, ATP luminescence, 24 h; 0 = TNF only, 100 = no-TNF cells;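 active = activation, meaning protection from cell death, of at least 50% relative to plate controls; inactive = activation below 50%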;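 also: necroptosis triggered by 40 ng/mL TNF-alpha added together with compound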
Bcl-xL conf: Bcl-xL inhibitors blocking Bim BH3 binding, confirmation, counter-screen for MCL1 inhibitor project, biochemical, fluorescence polarization. shares compounds with MCL1 BIM primary. GST-Bcl-xL / FITC-Bim BH3 peptide FP binding. inhibition, % at 10.9 µM. 1,700 tested, 54% active. AID 2166, 2009;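 active = inhibition above a cutoff equal to the mean inhibition of all tested compounds plus 3 SD, cut at about 30% in these data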
MCL1 BIM confirm: inhibitors of MCL1 binding to BIM-BH3, confirmation, biochemical, fluorescence polarization, triplicate; shares compounds with MCL1 BIM primary; GST-MCL1 / FITC-Bim-BH3 fluorescence polarization; inhibition, % at 10.9 µM; 1,700 tested, 61% active;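 active = inhibition above the average of all tested compounds plus 3 SD, cut at about 40% in these data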
Numbers stand for hits; . = inactive; / = not tested or not shown; + = active, no number. A selection: hits, their analogues and other compounds. The true share with any hit is near 2.4%.

SMILES	MCL1 BIM primary	Mcl1-Noxa inh	Mcl-1 Bim block	L929 necroptosis	Mcl1-Bid inh	TNF death inh	Bcl-xL conf	MCL1 BIM confirm
CCOCCCn1c(=NC(=O)c2cccs2)c(C#N)cc2c(=O)n3ccccc3nc21	97.4	.	/	.	.	.	62.0	74.9
CCc1ccc(NC(=O)CCCNC(=O)Cn2cnc3sc(C)c(C)c3c2=O)cc1	.	/	/	/	/	/	/	/
CCOC(=O)C1CCN(S(=O)(=O)c2ccc(CNC(=O)c3ccccc3)s2)CC1	.	/	/	/	/	/	/	/
O=C1CCCC2=C1C(c1ccco1)Nc1ccc3ccccc3c12 (stereo not given)	66.5	99.0	.	.	60.0	.	.	78.4
COc1ccc(/C=C2\CCc3c2nc2ccccc2c3C(=O)O)cc1OC	85.6	.	/	.	.	.	.	.
CCOc1ccc(NC(=O)C2CC(=O)N(CCc3ccc(OC)c(OC)c3)C2)cc1OCC (stereo not given)	.	/	/	/	/	/	/	/
N#Cc1c(NC(=O)c2ccco2)sc2c1CCC2	56	/	/	/	/	/	.	.
COc1ccc(NC(=S)NC2CC3CCC(C2)N3Cc2ccco2)cc1 (stereo not given)	.	.	.	.	.	.	/	/
CSc1nsc(/C=C/Nc2ccc(O)cc2C)c1C#N	49.0	55.4	.	.	.	.	43.3	.
Nc1c(NCc2ccccc2)c(=O)[nH]c(=O)n1Cc1ccccc1	88	.	.	.	.	.	.	.
Cc1nc(NC(=O)c2ccc(-c3cc4ccccc4oc3=O)cc2)ccc1Br	.	.	.	.	.	.	/	/
CCOc1ccc(OCC(=O)OCC(=O)NCC2CCCO2)cc1 (stereo not given)	.	/	/	/	/	/	/	/
O=c1c2ccccc2nc2n1CC/C2=C/N1CCN(c2cccc(C(F)(F)F)c2)CC1	55.6	.	.	.	.	.	.	.
Cc1ccc(CS(=O)(=O)c2cn(CC(=O)Nc3ccon3)c3ccccc23)cc1	.	/	/	/	/	/	/	/
Cc1cccnc1NC(=O)c1cccc(S(=O)(=O)N2CCCc3ccccc32)c1	.	/	/	/	/	/	/	/
CCOC(=O)C1=C(COC(=O)CCc2ccc(CC)cc2)NC(=O)NC1C (stereo not given)	.	/	/	/	/	/	/	/
COC(CNC(=O)c1ccc2c3c(onc13)-c1ccccc1C2=O)OC	+	70	/	.	.	.	+	+
O=C(CSc1nc2ccccc2s1)NNC(=S)Nc1ccc(Cl)cc1	43	.	.	.	.	.	.	.
CCN(CC)S(=O)(=O)c1ccc(N2CCOCC2)c(NS(=O)(=O)c2cc(C(C)(C)C)ccc2C)c1	.	.	.	.	.	.	/	/
O=C(NC1CC1)C1CC(=O)N(c2cccc(Cl)c2)C1 (stereo not given)	.	/	/	/	/	/	/	/
O=C(CN1C(=O)/C(=C/c2ccco2)SC1=S)Nc1ccc(O)c(C(=O)O)c1	57.7	/	/	/	/	/	.	47.4
CC(C(=O)Nc1ccc(C(=O)O)c(O)c1)N1C(=O)/C(=C\c2ccco2)SC1=S (stereo not given)	90.9	/	/	/	/	/	46.2	80.5
O=C(N[C@H](C(=O)O)c1ccccc1)C1CCC(Cn2nnc3ccccc3c2=O)CC1 (stereo not given in full)	.	.	/	.	.	.	/	/
c1ccc(N2CCN(c3nc4ccccc4n4nnnc34)CC2)cc1	59	.	.	.	.	.	38	.
COc1ccc(/C=N/NC(=O)c2nn(-c3ccc(C)c(C)c3)c(=O)c3ccccc23)cc1	.	.	.	.	.	.	/	/
C=CCN1C(c2ccccc2)=CS/C1=C(/C#N)c1nnc(N2CCOCC2)n1-c1ccccc1	.	.	.	.	.	.	/	/
COc1cccc(/C=N/NC(=S)Nc2cccc(C(=O)O)c2)c1O	55.9	.	.	.	.	.	.	72.2
